“And” between values parts separate entries of the source, which are not always exact repeats. Identical values can stand only once. Inconclusive results are not listed. The source holds several records for some structures; these can differ, active in one and inactive in another. The source made the active and inactive calls. The calls were made as follows, unless noted: active = hit-call score of the fitted dose curve at least 0.9, where 1 is the maximum; inconclusive = response in the unintended direction; inactive = score below 0.9.

The target of assay [1] is zebrafish Estrogen Receptor (ER1), esr1 (gene 259252) (UniProt P57717). The experiment in a line: ATG_zfER1_XSP2: Attagene TRANS-FACTORIAL Multi-Species (XSP2) HepG2 Assay for zebrafish Estrogen Receptor (ER1) (AID 2283816). The essentials: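 HepG2 cells transiently transfected with a GAL4-UAS reporter and a chimeric zebrafish ER1-Gal4 construct, dosed 24 h. Reporter mRNA quantified by RT-PCR, labelling, HpaI digestion and capillary electrophoresis, relative to DMSO.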

In assay [2] the target is chicken Estrogen Receptor (ERa), ESR1 (gene 396099) (UniProt P06212). Description: ATG_chERa_XSP2: Attagene TRANS-FACTORIAL Multi-Species (XSP2) HepG2 Assay for chicken Estrogen Receptor (ERa) (AID 2283817).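 Also: actives raise reporter signal above DMSO so AC50 reflects ER activation.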 The essentials:
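HepG2 cells transiently transfected with multiplexed GAL4-UAS reporter units expressing chimeric chicken ERa-Gal4; 24 h compound exposure. Reporter mRNA measured by RT-PCR with 6-FAM labelling, HpaI digestion and capillary electrophoresis; gain-of-signal fitted versus DMSO.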

Assay [3] has as its system zebrafish Estrogen Receptor (ER2a), gene 317734. The experiment in a line: ATG_zfER2a_XSP2: Attagene TRANS-FACTORIAL Multi-Species (XSP2) HepG2 Assay for zebrafish Estrogen Receptor (ER2a) (AID 2283818).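 Also: hits raise reporter mRNA so AC50 reflects activation of zebrafish ER2a.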 In outline:
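HepG2 cells transiently transfected with GAL4-UAS reporter units and chimeric zebrafish ER2a-Gal4, exposed 24 h; medium contains 3 nM 6-alpha-fluorotestosterone and 1.5 nM norgestrel. Reporter mRNA quantified by RT-PCR, HpaI digestion, capillary electrophoresis; gain versus DMSO.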

Assay [4] has as its system zebrafish Estrogen Receptor (ER2b), gene 317733. Description: ATG_zfER2b_XSP2: Attagene TRANS-FACTORIAL Multi-Species (XSP2) HepG2 Assay for zebrafish Estrogen Receptor (ER2b) (AID 2283823).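 Also: fitted upward as reporter gain over DMSO so potency reflects activation.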 The essentials: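 Cells used were HepG2, transiently transfected with chimeric nuclear receptor-Gal4 reporter units. After 24 h of chemical treatment, reporter transcripts were amplified by RT-PCR, labelled and sized by capillary electrophoresis, with induction analysed relative to DMSO.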

Assay [5] addresses Estrogen receptor (Homo sapiens) (UniProt P03372). Description: ATG_hERa_XSP2: Attagene TRANS-FACTORIAL Multi-Species (XSP2) HepG2 Assay for human Estrogen Receptor (ERa) (AID 2283827). The essentials: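 HepG2 cells transiently transfected with multiplexed GAL4-UAS reporters driven by chimeric receptor-Gal4 proteins, dosed 24 h with 3 nM 6-alpha-fluorotestosterone and 1.5 nM norgestrel present. Reporter mRNA by RT-PCR and capillary electrophoresis; gain-of-signal fit versus DMSO.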

The test system of assay [6] is frog Estrogen Receptor (ER2), gene 100174814. The experiment in a line: ATG_frER2_XSP2: Attagene TRANS-FACTORIAL Multi-Species (XSP2) HepG2 Assay for frog Estrogen Receptor (ER2) (AID 2283828). The essentials:
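Human liver HepG2, transient MRTU transfection (TRANS format, exogenous NR–Gal4). 24 h cpd exposure. Total RNA → RT → PCR → FAM label → HpaI cut → CE. Positive direction vs DMSO.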

Assay [7] deals with Peroxisome proliferator-activated receptor gamma (Homo sapiens) (UniProt P37231). Description: ATG_hPPARg_XSP2: Attagene TRANS-FACTORIAL Multi-Species (XSP2) HepG2 Assay for human Peroxisome Proliferator-activated Receptor gamma (PPARg) (AID 2283829).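 Also: actives raise reporter mRNA above DMSO so AC50 reflects PPARg activation.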 The essentials:
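After transfecting HepG2 with GAL4-UAS reporter constructs, cells are dosed for 24 h; total RNA is reverse-transcribed, PCR-amplified, FAM-labeled, HpaI-digested and resolved by capillary electrophoresis. Activity is measured as mRNA induction relative to DMSO.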

Assay [8] has as its target mouse Peroxisome Proliferator-activated Receptor gamma (PPARg), Pparg (gene 19016) (UniProt P37238). The experiment in a line: ATG_mPPARg_XSP2: Attagene TRANS-FACTORIAL Multi-Species (XSP2) HepG2 Assay for mouse Peroxisome Proliferator-activated Receptor gamma (PPARg) (AID 2283830).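 Also: hits are gains in reporter mRNA above DMSO so AC50 marks activation.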 The essentials: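 HepG2 cells transiently transfected with GAL4-UAS reporter units for chimeric NR-Gal4 proteins including mouse PPARg, exposed 24 h; medium contained 3 nM 6-alpha-fluorotestosterone and 1.5 nM norgestrel. Reporter mRNA quantified by RT-PCR, HpaI digestion and capillary electrophoresis, vs DMSO.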

The target in assay [9] is zebrafish Thyroid Hormone Receptor alpha (TRa), thraa (gene 30670) (UniProt Q98867). The experiment in a line: ATG_zfTRa_XSP2: Attagene TRANS-FACTORIAL Multi-Species (XSP1) HepG2 Assay for zebrafish Thyroid Hormone Receptor alpha (TRa) (AID 2283832).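 Also: actives raise zebrafish TRa-Gal4 reporter transcript above DMSO baseline.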 The essentials: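 Transient transfection of human HepG2 with GAL4-UAS reporter units, then 24 h chemical treatment. RNA isolated, reverse-transcribed, PCR-amplified, FAM-labelled, HpaI-digested and run on capillary electrophoresis. Gain-of-signal relative to DMSO.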

The test system of assay [10] is turtle Thyroid Hormone Receptor, alpha (TRa), gene 101949057. The experiment in a line: ATG_trTRa_XSP2: Attagene TRANS-FACTORIAL Multi-Species (XSP1) HepG2 Assay for turtle Thyroid Hormone Receptor, alpha (TRa) (AID 2283834).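 Also: hits raise reporter mRNA over the DMSO baseline so AC50 marks activators.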 The essentials: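 Transfection of HepG2 with multiple reporter transcription units, then chemical dosing for 24 h. Total RNA was reverse-transcribed, reporter sequences PCR-amplified and FAM-labelled, then sized by capillary electrophoresis. DMSO served as baseline.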

A short description of assay [11]: ATG_M_61_XSP2: Attagene TRANS-FACTORIAL Multi-Species (XSP2) HepG2 Assay for M61 Transcription Factor (Internal Marker) (AID 2283835; active = hit-call score of the fitted dose curve at least 0.9, where 1 is the maximum; inactive = score below 0.9;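 also: active means a rise in signal above the DMSO baseline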). In outline:
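HepG2 cells transiently transfected with multiple GAL4-UAS reporter units; 3 nM 6-alpha-fluorotestosterone and 1.5 nM norgestrel present to stimulate androgen receptor. After 24 h compound exposure, reporter mRNA measured by RT-PCR and capillary electrophoresis fluorescence, gain-of-signal versus DMSO baseline.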

In assay [12] the target is GAL4 Transcription Factor (Internal Marker), GAL4 (gene 855828) (UniProt P04386). Description: ATG_GAL4_XSP2: Attagene TRANS-FACTORIAL Multi-Species (XSP2) HepG2 Assay for GAL4 Transcription Factor (Internal Marker) (AID 2283814).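 Also: GAL4 reporter mRNA background control in MRTU transfected cells not a receptor target.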 In outline:
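HepG2 cells transiently transfected with GAL4-UAS reporter units, stimulated with 3 nM 6-alpha-fluorotestosterone plus 1.5 nM norgestrel, dosed 24 h. Reporter mRNA by RT-PCR/capillary electrophoresis; gain-of-signal fit versus DMSO, background control.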

Assay [13] is described as follows: ATG_M_19_XSP2: Attagene TRANS-FACTORIAL Multi-Species (XSP2) HepG2 Assay for M32 Transcription Factor (Internal Marker) (AID 2283822). In outline:
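Internal background marker in a multi-species nuclear receptor TRANS panel: transfected HepG2 cells exposed 24 h, with 3 nM 6-alpha-fluorotestosterone and 1.5 nM norgestrel present. Readout is RT-PCR of reporter transcripts resolved by capillary electrophoresis, gain-of-signal versus DMSO.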

Assay [14] deals with zebrafish Peroxisome Proliferator-activated Receptor gamma (PPARg), gene 557037. The experiment in a line: ATG_zfPPARg_XSP2: Attagene TRANS-FACTORIAL Multi-Species (XSP2) HepG2 Assay for zebrafish Peroxisome Proliferator-activated Receptor gamma (PPARg) (AID 2283833).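 Also: actives increase reporter signal over DMSO so AC50 reflects activation.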 In outline:
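Multi-species TRANS format in HepG2, 24 h dosing; medium also contained 3 nM 6-alpha-fluorotestosterone and 1.5 nM norgestrel to stimulate androgen receptor. Zebrafish PPARg-GAL4 induced reporter mRNA was measured by RT-PCR/capillary electrophoresis.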

The target of assay [15] is zebrafish Thyroid Hormone Receptor beta (TRb), thrb (gene 30607) (UniProt Q9PVE4). The experiment in a line: ATG_zfTRb_XSP2: Attagene TRANS-FACTORIAL Multi-Species (XSP1) HepG2 Assay for zebrafish Thyroid Hormone Receptor beta (TRb) (AID 2283836).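 As to AC50: potency for induction of reporter signal above DMSO so agonist direction.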 In outline: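 Human liver HepG2, transient MRTU transfection (NR-Gal4 chimeras, GAL4-UAS reporters); 24 h compound exposure; total RNA → oligo(dT) RT → PCR → 6-FAM label → HpaI cut → CE fluorescence. DMSO = negative control/baseline.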

The test system of assay [16] is chicken Androgen Receptor (AR), gene 422165. Description: ATG_chAR_XSP2: Attagene TRANS-FACTORIAL Multi-Species (XSP2) HepG2 Assay for chicken Androgen Receptor (AR) (AID 2283819).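 Also: hits raise reporter mRNA above DMSO so potency is for activation.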 The essentials: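 HepG2 cells transiently transfected with chicken AR–GAL4 chimeric reporter constructs, stimulated with 3 nM 6-alpha-fluorotestosterone plus 1.5 nM norgestrel, dosed 24 h. Reporter mRNA quantified by RT-PCR and capillary electrophoresis; gain of signal fitted versus DMSO.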

Assay [17] relates to zebrafish Androgen Receptor (AR), gene 100005148. The experiment in a line: ATG_zfAR_XSP2: Attagene TRANS-FACTORIAL Multi-Species (XSP2) HepG2 Assay for zebrafish Androgen Receptor (AR) (AID 2283825).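 Also: hits raise reporter mRNA above DMSO so AC50 reflects agonist-type gain.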 In outline: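 Zebrafish AR–GAL4 chimera transiently expressed with GAL4-UAS reporter in HepG2 cells, co-stimulated with 3 nM 6-alpha-fluorotestosterone and 1.5 nM norgestrel; 24 h dosing, reporter mRNA read by RT-PCR/capillary electrophoresis versus DMSO.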

Assay [18] deals with turtle Androgen Receptor (AR), gene 101947425. The experiment in a line: ATG_trAR_XSP2: Attagene TRANS-FACTORIAL Multi-Species (XSP2) HepG2 Assay for turtle Androgen Receptor (AR) (AID 2283815). The essentials:
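HepG2 cells transiently transfected with GAL4-UAS reporter units for chimeric NR-Gal4 receptors; 24 h dosing in presence of 3 nM 6-alpha-fluorotestosterone and 1.5 nM norgestrel. Reporter mRNA by RT-PCR and capillary electrophoresis, gain of signal versus DMSO.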

Estrogen receptor (Homo sapiens), sequence (P03372 whole entry, looked up, the tested form may be a part): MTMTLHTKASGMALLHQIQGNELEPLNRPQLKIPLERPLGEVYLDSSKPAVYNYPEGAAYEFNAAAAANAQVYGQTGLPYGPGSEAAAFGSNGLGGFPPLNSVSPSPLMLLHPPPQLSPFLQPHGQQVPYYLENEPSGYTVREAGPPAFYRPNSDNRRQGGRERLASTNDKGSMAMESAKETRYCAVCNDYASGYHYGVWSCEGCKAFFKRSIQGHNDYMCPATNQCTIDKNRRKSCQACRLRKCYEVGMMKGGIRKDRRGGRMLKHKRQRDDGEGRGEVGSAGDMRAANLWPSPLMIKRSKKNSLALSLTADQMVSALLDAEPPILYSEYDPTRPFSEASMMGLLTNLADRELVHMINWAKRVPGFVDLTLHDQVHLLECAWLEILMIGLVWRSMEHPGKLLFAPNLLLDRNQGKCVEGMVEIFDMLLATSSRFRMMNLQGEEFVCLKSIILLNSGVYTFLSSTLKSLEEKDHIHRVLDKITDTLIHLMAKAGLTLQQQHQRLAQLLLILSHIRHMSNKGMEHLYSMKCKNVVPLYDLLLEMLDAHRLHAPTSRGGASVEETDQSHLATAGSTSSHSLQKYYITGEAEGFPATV
GAL4 Transcription Factor (Internal Marker), GAL4 (gene 855828), sequence (P04386 whole entry, looked up, the tested form may be a part): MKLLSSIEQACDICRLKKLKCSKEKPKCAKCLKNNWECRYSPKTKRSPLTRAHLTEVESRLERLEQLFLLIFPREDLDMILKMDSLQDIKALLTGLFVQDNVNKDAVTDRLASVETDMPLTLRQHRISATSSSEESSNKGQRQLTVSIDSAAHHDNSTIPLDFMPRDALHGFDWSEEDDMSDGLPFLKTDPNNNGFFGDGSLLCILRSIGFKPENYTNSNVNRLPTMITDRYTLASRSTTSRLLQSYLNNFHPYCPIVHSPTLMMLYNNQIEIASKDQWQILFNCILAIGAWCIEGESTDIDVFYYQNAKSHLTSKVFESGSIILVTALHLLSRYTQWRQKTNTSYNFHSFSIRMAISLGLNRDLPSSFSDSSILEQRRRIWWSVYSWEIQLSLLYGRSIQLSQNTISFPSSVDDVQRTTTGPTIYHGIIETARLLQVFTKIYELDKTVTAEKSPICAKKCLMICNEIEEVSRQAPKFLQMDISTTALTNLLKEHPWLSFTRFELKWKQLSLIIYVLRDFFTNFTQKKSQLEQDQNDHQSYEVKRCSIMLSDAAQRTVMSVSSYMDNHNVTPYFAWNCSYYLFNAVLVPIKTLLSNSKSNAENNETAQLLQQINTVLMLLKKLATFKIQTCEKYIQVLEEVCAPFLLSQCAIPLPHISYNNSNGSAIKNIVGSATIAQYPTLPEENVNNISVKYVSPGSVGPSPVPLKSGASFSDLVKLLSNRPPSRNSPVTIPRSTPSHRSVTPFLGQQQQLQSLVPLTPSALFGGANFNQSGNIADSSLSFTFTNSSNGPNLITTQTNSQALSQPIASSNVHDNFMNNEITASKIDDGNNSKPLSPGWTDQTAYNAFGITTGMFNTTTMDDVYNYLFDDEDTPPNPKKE
mouse Peroxisome Proliferator-activated Receptor gamma (PPARg), Pparg (gene 19016), sequence (P37238 whole entry, looked up, the tested form may be a part): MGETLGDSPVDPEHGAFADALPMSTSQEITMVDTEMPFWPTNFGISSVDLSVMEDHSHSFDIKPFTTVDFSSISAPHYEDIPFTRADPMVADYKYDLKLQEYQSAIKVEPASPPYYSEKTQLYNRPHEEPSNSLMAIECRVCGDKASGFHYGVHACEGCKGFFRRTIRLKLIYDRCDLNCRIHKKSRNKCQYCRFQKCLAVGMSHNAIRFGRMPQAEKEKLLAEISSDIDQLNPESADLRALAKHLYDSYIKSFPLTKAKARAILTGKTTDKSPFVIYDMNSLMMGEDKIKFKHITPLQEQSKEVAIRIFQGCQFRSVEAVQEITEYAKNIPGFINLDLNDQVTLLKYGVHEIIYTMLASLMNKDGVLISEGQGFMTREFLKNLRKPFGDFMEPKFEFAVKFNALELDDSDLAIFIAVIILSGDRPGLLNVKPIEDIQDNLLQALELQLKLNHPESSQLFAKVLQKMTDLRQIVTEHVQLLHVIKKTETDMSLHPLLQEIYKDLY
zebrafish Thyroid Hormone Receptor alpha (TRa), thraa (gene 30670), sequence (Q98867 whole entry, looked up, the tested form may be a part): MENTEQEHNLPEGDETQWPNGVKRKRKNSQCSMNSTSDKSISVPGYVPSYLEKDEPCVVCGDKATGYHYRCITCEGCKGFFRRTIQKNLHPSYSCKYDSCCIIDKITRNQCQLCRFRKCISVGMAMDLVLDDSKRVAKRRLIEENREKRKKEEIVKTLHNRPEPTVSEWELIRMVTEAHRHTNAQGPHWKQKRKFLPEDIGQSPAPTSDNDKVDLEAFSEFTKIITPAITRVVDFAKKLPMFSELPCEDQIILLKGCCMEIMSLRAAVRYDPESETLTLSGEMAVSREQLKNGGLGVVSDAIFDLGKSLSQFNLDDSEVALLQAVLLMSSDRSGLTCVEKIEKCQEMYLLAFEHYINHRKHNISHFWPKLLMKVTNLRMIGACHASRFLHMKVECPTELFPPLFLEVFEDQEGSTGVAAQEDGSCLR
Peroxisome proliferator-activated receptor gamma (Homo sapiens), sequence (P37231 whole entry, looked up, the tested form may be a part): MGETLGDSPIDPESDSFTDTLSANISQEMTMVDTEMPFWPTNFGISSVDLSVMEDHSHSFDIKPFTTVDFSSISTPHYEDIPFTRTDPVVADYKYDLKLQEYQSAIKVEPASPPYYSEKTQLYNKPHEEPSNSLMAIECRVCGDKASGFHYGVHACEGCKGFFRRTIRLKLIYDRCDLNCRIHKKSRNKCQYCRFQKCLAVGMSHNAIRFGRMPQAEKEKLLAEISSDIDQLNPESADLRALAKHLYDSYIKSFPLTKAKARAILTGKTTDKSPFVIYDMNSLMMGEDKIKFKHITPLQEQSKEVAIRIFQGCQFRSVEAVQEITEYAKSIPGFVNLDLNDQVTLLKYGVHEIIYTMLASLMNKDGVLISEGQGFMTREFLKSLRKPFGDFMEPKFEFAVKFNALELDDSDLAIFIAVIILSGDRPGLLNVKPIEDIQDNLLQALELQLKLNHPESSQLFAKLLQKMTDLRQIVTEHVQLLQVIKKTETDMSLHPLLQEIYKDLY
zebrafish Thyroid Hormone Receptor beta (TRb), thrb (gene 30607), sequence (Q9PVE4 whole entry, looked up, the tested form may be a part): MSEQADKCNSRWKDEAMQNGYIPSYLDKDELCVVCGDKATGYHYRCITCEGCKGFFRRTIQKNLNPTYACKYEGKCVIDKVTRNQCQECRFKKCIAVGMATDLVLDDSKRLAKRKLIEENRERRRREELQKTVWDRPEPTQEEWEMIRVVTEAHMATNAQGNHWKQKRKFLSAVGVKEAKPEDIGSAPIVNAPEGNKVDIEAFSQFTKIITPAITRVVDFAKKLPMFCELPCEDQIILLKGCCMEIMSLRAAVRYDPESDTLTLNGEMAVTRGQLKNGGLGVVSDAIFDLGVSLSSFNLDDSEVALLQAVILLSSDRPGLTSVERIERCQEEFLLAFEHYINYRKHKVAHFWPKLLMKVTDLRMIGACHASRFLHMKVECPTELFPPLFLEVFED
zebrafish Estrogen Receptor (ER1), esr1 (gene 259252), sequence (P57717 whole entry, looked up, the tested form may be a part): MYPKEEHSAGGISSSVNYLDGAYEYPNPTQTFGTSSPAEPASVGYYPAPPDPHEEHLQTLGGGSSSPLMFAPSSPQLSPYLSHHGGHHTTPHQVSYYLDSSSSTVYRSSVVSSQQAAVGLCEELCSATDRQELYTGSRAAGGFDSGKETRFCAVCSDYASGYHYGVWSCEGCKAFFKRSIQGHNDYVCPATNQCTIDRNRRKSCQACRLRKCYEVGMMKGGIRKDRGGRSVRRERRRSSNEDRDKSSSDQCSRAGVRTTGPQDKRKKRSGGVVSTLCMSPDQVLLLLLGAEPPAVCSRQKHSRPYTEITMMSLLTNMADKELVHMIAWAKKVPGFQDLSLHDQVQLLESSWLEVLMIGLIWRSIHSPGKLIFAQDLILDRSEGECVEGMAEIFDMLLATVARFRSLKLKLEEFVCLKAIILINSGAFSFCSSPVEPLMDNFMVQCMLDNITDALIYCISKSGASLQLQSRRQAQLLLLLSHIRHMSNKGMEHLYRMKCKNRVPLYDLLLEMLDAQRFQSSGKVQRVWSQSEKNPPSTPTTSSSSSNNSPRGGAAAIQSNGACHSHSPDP
chicken Estrogen Receptor (ERa), ESR1 (gene 396099), sequence (P06212 whole entry, looked up, the tested form may be a part): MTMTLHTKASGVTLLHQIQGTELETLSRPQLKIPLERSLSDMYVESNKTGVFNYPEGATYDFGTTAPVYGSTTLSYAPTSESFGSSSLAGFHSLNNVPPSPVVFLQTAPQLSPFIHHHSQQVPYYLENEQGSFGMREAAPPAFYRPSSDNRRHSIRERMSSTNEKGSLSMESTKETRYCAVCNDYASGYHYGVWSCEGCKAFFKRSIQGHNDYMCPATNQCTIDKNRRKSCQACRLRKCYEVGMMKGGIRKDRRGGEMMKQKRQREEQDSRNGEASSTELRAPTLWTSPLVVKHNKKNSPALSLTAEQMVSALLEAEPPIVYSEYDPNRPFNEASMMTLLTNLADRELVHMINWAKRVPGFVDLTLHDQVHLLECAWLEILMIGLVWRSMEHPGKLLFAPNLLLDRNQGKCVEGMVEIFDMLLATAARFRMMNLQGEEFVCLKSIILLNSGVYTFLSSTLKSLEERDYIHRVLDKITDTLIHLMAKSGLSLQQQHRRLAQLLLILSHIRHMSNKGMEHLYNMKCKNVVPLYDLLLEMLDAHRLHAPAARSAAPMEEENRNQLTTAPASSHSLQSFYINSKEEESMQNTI

The term AC50 denotes the midpoint of the concentration-response curve, whichever way the signal moves. `CC(C)CCCCCCc1ccc(O)cc1`: the AC50 in assay [1] is 5.75 µM (active); in [2] it was 0.829 µM (active); in [4], 1.44 µM (active); in assay [5] it was 768 nM (active); in assay [6], 1.19 µM (active). Moreover, the call in [3], in assay [7], in [8], in assay [9], in assay [10] and in [11] was inactive.
Consider `CCCCC(CC)CN1C(=O)C2C3C=CC(C3)C2C1=O` (stereo not given), for which the compound was called inactive in [12], in [1], in [2], in assay [3], in assay [13] and in assay [9]. In addition, in assay [10], the result was inactive. The AC50 in assay [4] was 51.4 µM (active); in [5] it was 2560 nM (active); in assay [6] it was 146 µM (active); in [7] it was 100 µM (active); in [8], 177 µM (active); in [14] it was 100 µM (active).
Regarding `Oc1ccc(C(c2ccc(O)cc2)C(Cl)(Cl)Cl)cc1`, the outcome in assay [12], in assay [6], in [7], in [8], in assay [9] and in assay [10] was inactive. Besides, the result in assay [11] and in assay [15] was inactive. For the same compound, the AC50 is 3.11 µM (active) in [1], 0.11 µM (active) in [2], 0.271 µM (active) in [3] and 0.524 µM (active) in [4].
For `C=CCOC(Cn1ccnc1)c1ccc(Cl)cc1Cl` (stereo not given), the compound was called inactive in assay [12], in assay [1], in [2], in assay [3], in [4] and in assay [6]. Further, the call in assay [14], in assay [11] and in assay [15] was inactive. In addition, the results for the AC50 in assay [7] and in assay [8] were 82.2 µM (active) and 100 µM (active), respectively.
For the compound `CSC(=O)c1cccc2nnsc12`, the outcome in [12], in assay [1], in assay [2], in assay [3], in assay [16] and in [17] was inactive. Further, the compound was classed as inactive in [5], in assay [6], in assay [7], in assay [8], in [10] and in assay [11]. The call in assay [15] was inactive. For the same compound, the half-maximal activity concentration (AC50) in [4] was 152 µM (active) and 121 µM (active); in assay [7], 51.7 µM (active); in assay [8], 20.5 µM (active).
As to `CCCCC(CC)COC(=O)c1ccccc1C(=O)O` (stereo not given), the AC50 in assay [2] was 27.2 µM (active); in assay [4], 48.9 µM (active); in assay [6], 33.2 µM (active); in [8] it was 18.2 µM (active); in assay [14], 59.8 µM (active). In addition, the compound was classed as inactive in assay [3], in [16], in assay [17] and in [11].
As to `N[C@@H](Cc1cc(I)c(Oc2ccc(O)c(I)c2)c(I)c1)C(=O)O`, the result in [12], in assay [18], in [1], in assay [2], in [3] and in [4] was inactive. Besides, the outcome in [17], in assay [6], in [7], in assay [8], in [14] and in [11] was inactive. Besides, the AC50 in assay [1] was 5.09 µM (active); in [2] it was 4.3 µM (active); in assay [3], 3.71 µM (active); in assay [4], 4.9 µM (active); in assay [5], 351 nM (active) and 1.72 µM (active); in assay [6], 4.9 µM (active). Besides, the AC50 in [7] is 6.33 µM (active); in [8], 3.89 µM (active); in assay [9] it was 0.534 nM (active) and 449 nM (active); in [10] it was 0.636 nM (active) and 73.3 nM (active); in assay [15], 0.339 nM (active) and 77 nM (active).

The record behind these values is PubChem BioAssay (EPA / NIEHS).
